# The supplement of paper PMC4022240
# ± gives the standard deviation.
# T1: HaloTag-ATRX ADD domain (163-292)
# T1 chain: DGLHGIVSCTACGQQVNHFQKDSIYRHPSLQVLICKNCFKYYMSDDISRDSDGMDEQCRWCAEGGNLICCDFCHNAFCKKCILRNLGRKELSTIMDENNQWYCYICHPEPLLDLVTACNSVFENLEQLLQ
# Tests used:
# Test in all cases: peptide microarray binding signal (635 nm), min-max normalized on array (fraction of array maximum); higher = stronger binding
# Settings in all cases: peptide region: H3 1-13
# [1] = target: T1, HaloTag-ATRX ADD domain (163-292)
# Procedure: (§1)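 Histone 13-mer peptides were synthesized as cellulose conjugates with a C-terminal 20-atom PEG linker and printed in triplicate on nitrocellulose. The sequence given is the unmodified backbone; PTMs (Kme1/2/3, Kac, Sph/Tph, Rme/Rme2a/Rme2s, Rcit) are listed in the label and the 'peptide modifications' condition. Slides were probed at 4 °C for 1 h with biotin-labelled (HQ)5-HaloTag reader fusions (ATRX-ADD, ING2-PHD) then streptavidin-Alexa647, or with rabbit histone antibodies then anti-rabbit Alexa647. The mean 635 nm signal of the triplicate spots was scaled 0-1 between the lowest and highest values on each array.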
# [2] = target: HaloTag-ING2 PHD (mouse Ing2 200-280)
# Procedure: as §1
# [3] = target: anti-H3K4me3 antibody ab8580
# Procedure: as §1
# [4] = target: anti-H3K9me3 antibody ab8898
# Procedure: as §1
# [5] = peptide modifications: H3R8me1 H3K9ac, binder concentration: 1:2,000 dilution
# [6] = peptide modifications: H3R8me1 H3K9ac, binder concentration: 1:10,000 dilution
# [7] = peptide modifications: H3R8me2a H3K9me3, binder concentration: 1:2,000 dilution
# [8] = peptide modifications: H3R8me2a H3K9me3, binder concentration: 1:10,000 dilution
# [9] = peptide modifications: H3R8me2s H3K9me1, binder concentration: 1:2,000 dilution
# [10] = peptide modifications: H3R8me2s H3K9me1, binder concentration: 1:10,000 dilution
# [11] = peptide modifications: H3R8me1 H3K9me1, binder concentration: 1:2,000 dilution
# [12] = peptide modifications: H3R8me1 H3K9me1, binder concentration: 1:10,000 dilution
# [13] = peptide modifications: H3T3ph H3K4ac, binder concentration: 1:2,000 dilution
# [14] = peptide modifications: H3T3ph H3K4ac, binder concentration: 1:10,000 dilution
# [15] = peptide modifications: H3T3ph H3K4me1, binder concentration: 1:2,000 dilution
# [16] = peptide modifications: H3T3ph H3K4me1, binder concentration: 1:10,000 dilution
# [17] = peptide modifications: H3R8cit, binder concentration: 1:2,000 dilution
# [18] = peptide modifications: H3R8cit, binder concentration: 1:10,000 dilution
# [19] = peptide modifications: H3R8me1, binder concentration: 1:2,000 dilution
# [20] = peptide modifications: H3R8me1, binder concentration: 1:10,000 dilution
# [21] = peptide modifications: H3R8me2a H3K9me1, binder concentration: 1:2,000 dilution
# [22] = peptide modifications: H3R8me2a H3K9me1, binder concentration: 1:10,000 dilution
# [23] = peptide modifications: H3R8me1 H3K9me2, binder concentration: 1:2,000 dilution
# [24] = peptide modifications: H3R8me1 H3K9me2, binder concentration: 1:10,000 dilution
binder,measurement,setting,value
ARTKQTARKSTGG [H3 1-13 A R T K Q T A Rme Kac S T G G],peptide microarray binding signal,"[1]; peptide modifications: H3R8me1 H3K9ac, binder concentration: 50 nM",0.00721 ± 8e-05
same,peptide microarray binding signal,"[1]; peptide modifications: H3R8me1 H3K9ac, binder concentration: 500 nM",0.0187 ± 0.0017
same,peptide microarray binding signal,"[2]; peptide modifications: H3R8me1 H3K9ac, binder concentration: 10 nM",0.0141 ± 0.00051
same,peptide microarray binding signal,"[2]; peptide modifications: H3R8me1 H3K9ac, binder concentration: 100 nM",0.0352 ± 0.0065
same,peptide microarray binding signal,[3]; [5],0.00179 ± 0.00022
same,peptide microarray binding signal,[3]; [6],0.000628 ± 6.7e-06
same,peptide microarray binding signal,[4]; [5],0.00122 ± 4.2e-05
same,peptide microarray binding signal,[4]; [6],0.000807 ± 1.5e-05
ARTKQTARKSTGG [H3 1-13 A R T K Q T A Rme2a Kme3 S T G G],peptide microarray binding signal,"[1]; peptide modifications: H3R8me2a H3K9me3, binder concentration: 50 nM",0.955 ± 0.067
same,peptide microarray binding signal,"[1]; peptide modifications: H3R8me2a H3K9me3, binder concentration: 500 nM",0.905 ± 0.038
same,peptide microarray binding signal,"[2]; peptide modifications: H3R8me2a H3K9me3, binder concentration: 10 nM",0.126 ± 0.042
same,peptide microarray binding signal,"[2]; peptide modifications: H3R8me2a H3K9me3, binder concentration: 100 nM",0.201 ± 0.059
same,peptide microarray binding signal,[3]; [7],0.0701 ± 0.02
same,peptide microarray binding signal,[3]; [8],0.0416 ± 0.019
same,peptide microarray binding signal,[4]; [7],0.458 ± 0.13
same,peptide microarray binding signal,[4]; [8],0.309 ± 0.082
ARTKQTARKSTGG [H3 1-13 A R T K Q T A Rme2s Kme S T G G],peptide microarray binding signal,"[1]; peptide modifications: H3R8me2s H3K9me1, binder concentration: 50 nM",0.0145 ± 0.00064
same,peptide microarray binding signal,"[1]; peptide modifications: H3R8me2s H3K9me1, binder concentration: 500 nM",0.0339 ± 0.0019
same,peptide microarray binding signal,"[2]; peptide modifications: H3R8me2s H3K9me1, binder concentration: 10 nM",0.0365 ± 0.0046
same,peptide microarray binding signal,"[2]; peptide modifications: H3R8me2s H3K9me1, binder concentration: 100 nM",0.0547 ± 0.007
same,peptide microarray binding signal,[3]; [9],0.0103 ± 0.0015
same,peptide microarray binding signal,[3]; [10],0.0069 ± 0.0003
same,peptide microarray binding signal,[4]; [9],0.00578 ± 0.0013
same,peptide microarray binding signal,[4]; [10],0.00588 ± 0.00043
ARTKQTARKSTGG [H3 1-13 A R T K Q T A Rme Kme S T G G],peptide microarray binding signal,"[1]; peptide modifications: H3R8me1 H3K9me1, binder concentration: 50 nM",0.0189 ± 0.0012
same,peptide microarray binding signal,"[1]; peptide modifications: H3R8me1 H3K9me1, binder concentration: 500 nM",0.0502 ± 0.0023
same,peptide microarray binding signal,"[2]; peptide modifications: H3R8me1 H3K9me1, binder concentration: 10 nM",0.0183 ± 0.0025
same,peptide microarray binding signal,"[2]; peptide modifications: H3R8me1 H3K9me1, binder concentration: 100 nM",0.0398 ± 0.0084
same,peptide microarray binding signal,[3]; [11],0.00206 ± 9e-05
same,peptide microarray binding signal,[3]; [12],0.00108 ± 5e-05
same,peptide microarray binding signal,[4]; [11],0.00319 ± 0.00084
same,peptide microarray binding signal,[4]; [12],0.00202 ± 3.2e-05
ARTKQTARKSTGG [H3 1-13 A R Tph Kac Q T A R K S T G G],peptide microarray binding signal,"[1]; peptide modifications: H3T3ph H3K4ac, binder concentration: 50 nM",0.00699 ± 0.00027
same,peptide microarray binding signal,"[1]; peptide modifications: H3T3ph H3K4ac, binder concentration: 500 nM",0.0189 ± 0.0052
same,peptide microarray binding signal,"[2]; peptide modifications: H3T3ph H3K4ac, binder concentration: 10 nM",0.01 ± 0.0027
same,peptide microarray binding signal,"[2]; peptide modifications: H3T3ph H3K4ac, binder concentration: 100 nM",0.024 ± 0.0049
same,peptide microarray binding signal,[3]; [13],0.00177 ± 0.0002
same,peptide microarray binding signal,[3]; [14],0.00325 ± 0.0004
same,peptide microarray binding signal,[4]; [13],0.00104 ± 0.00017
same,peptide microarray binding signal,[4]; [14],0.00156 ± 0.00017
ARTKQTARKSTGG [H3 1-13 A R Tph Kme Q T A R K S T G G],peptide microarray binding signal,"[1]; peptide modifications: H3T3ph H3K4me1, binder concentration: 50 nM",0.00492 ± 0.00024
same,peptide microarray binding signal,"[1]; peptide modifications: H3T3ph H3K4me1, binder concentration: 500 nM",0.0238 ± 0.013
same,peptide microarray binding signal,"[2]; peptide modifications: H3T3ph H3K4me1, binder concentration: 10 nM",0.00376 ± 0.00014
same,peptide microarray binding signal,"[2]; peptide modifications: H3T3ph H3K4me1, binder concentration: 100 nM",0.021 ± 0.002
same,peptide microarray binding signal,[3]; [15],0.021 ± 0.0064
same,peptide microarray binding signal,[3]; [16],0.00765 ± 0.0012
same,peptide microarray binding signal,[4]; [15],0.00298 ± 0.00034
same,peptide microarray binding signal,[4]; [16],0.0015 ± 5.1e-05
ARTKQTARKSTGG [H3 1-13 A R T K Q T A Rcit K S T G G],peptide microarray binding signal,"[1]; peptide modifications: H3R8cit, binder concentration: 50 nM",0.00727 ± 0.00022
same,peptide microarray binding signal,"[1]; peptide modifications: H3R8cit, binder concentration: 500 nM",0.0196 ± 0.0019
same,peptide microarray binding signal,"[2]; peptide modifications: H3R8cit, binder concentration: 10 nM",0.0125 ± 0.004
same,peptide microarray binding signal,"[2]; peptide modifications: H3R8cit, binder concentration: 100 nM",0.0291 ± 0.013
same,peptide microarray binding signal,[3]; [17],0.000359 ± 9.7e-06
same,peptide microarray binding signal,[3]; [18],0.000456 ± 9.9e-06
same,peptide microarray binding signal,[4]; [17],0.000785 ± 7.6e-05
same,peptide microarray binding signal,[4]; [18],0.000404 ± 4.4e-06
ARTKQTARKSTGG [H3 1-13 A R T K Q T A Rme K S T G G],peptide microarray binding signal,"[1]; peptide modifications: H3R8me1, binder concentration: 50 nM",0.00875 ± 0.0009
same,peptide microarray binding signal,"[1]; peptide modifications: H3R8me1, binder concentration: 500 nM",0.0184 ± 0.00056
same,peptide microarray binding signal,"[2]; peptide modifications: H3R8me1, binder concentration: 10 nM",0.005013 ± 5e-05
same,peptide microarray binding signal,"[2]; peptide modifications: H3R8me1, binder concentration: 100 nM",0.0155 ± 0.0047
same,peptide microarray binding signal,[3]; [19],0.000717 ± 4.6e-05
same,peptide microarray binding signal,[3]; [20],0.000685 ± 2.6e-05
same,peptide microarray binding signal,[4]; [19],0.00071 ± 4.4e-05
same,peptide microarray binding signal,[4]; [20],0.000519 ± 5.6e-06
ARTKQTARKSTGG [H3 1-13 A R T K Q T A Rme2a Kme S T G G],peptide microarray binding signal,"[1]; peptide modifications: H3R8me2a H3K9me1, binder concentration: 50 nM",0.0352 ± 0.0011
same,peptide microarray binding signal,"[1]; peptide modifications: H3R8me2a H3K9me1, binder concentration: 500 nM",0.0882 ± 0.0059
same,peptide microarray binding signal,"[2]; peptide modifications: H3R8me2a H3K9me1, binder concentration: 10 nM",0.033 ± 0.0066
same,peptide microarray binding signal,"[2]; peptide modifications: H3R8me2a H3K9me1, binder concentration: 100 nM",0.0721 ± 0.0073
same,peptide microarray binding signal,[3]; [21],0.00366 ± 0.00063
same,peptide microarray binding signal,[3]; [22],0.00114 ± 3e-05
same,peptide microarray binding signal,[4]; [21],0.00186 ± 0.00023
same,peptide microarray binding signal,[4]; [22],0.00208 ± 7.7e-05
ARTKQTARKSTGG [H3 1-13 A R T K Q T A Rme Kme2 S T G G],peptide microarray binding signal,"[1]; peptide modifications: H3R8me1 H3K9me2, binder concentration: 50 nM",0.0149 ± 0.00099
same,peptide microarray binding signal,"[1]; peptide modifications: H3R8me1 H3K9me2, binder concentration: 500 nM",0.0405 ± 0.00097
same,peptide microarray binding signal,"[2]; peptide modifications: H3R8me1 H3K9me2, binder concentration: 10 nM",0.0115 ± 0.00013
same,peptide microarray binding signal,"[2]; peptide modifications: H3R8me1 H3K9me2, binder concentration: 100 nM",0.0224 ± 0.00044
same,peptide microarray binding signal,[3]; [23],0.00179 ± 7.7e-05
same,peptide microarray binding signal,[3]; [24],0.00108 ± 5.7e-05
same,peptide microarray binding signal,[4]; [23],0.00208 ± 0.00038
same,peptide microarray binding signal,[4]; [24],0.0019 ± 6.5e-05
